Results taken from PubChem BioAssay AID1508622 (National Center for Advancing Translational Sciences (NCATS), 2021).
Activity calls are given as the source filed them. A call without a number means that no potency is given here. The call rests on the fitted dose curve; in most records, active means well fitted activation curve with a large enough effect; inconclusive means small, poorly fitted or top-dose-only effect; inactive means no such curve, though single readings can be large or run the other way.

Assay: Confirmatory qHTS for Identification of Small Molecule Activators of Huntingtin-Antisense Promoter Activity
Conditions: HEK293 HTT-AS promoter firefly luciferase reporter, 24 h; series mostly up to 57.5 µM
In short: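 HEK293 luciferase reporter cells, 2,500/well, cultured 24 h, then exposed to compounds at up to 57.5 uM final for 24 h at 37C. Firefly luciferase luminescence read; normalized to vehicle (0%) and zero RLU (-100%).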
Potency means the concentration at half of the fitted maximal effect.

SMILES	Potency
Cc1ccc2nc(CSc3nnc(NC(=O)COc4ccccc4)s3)cc(=O)n2c1	inactive
COc1cccc(C(=O)N2c3cc(C)ccc3C(C)(c3ccccc3)CC2(C)C)c1 (centres undefined)	inactive
Cc1csc2nc(COC(=O)c3ccccc3NC(=O)c3ccccc3Cl)cc(=O)n12	inactive
CC(=O)c1ccc(N2CCN(c3ncnc4c3cnn4-c3cc(Cl)ccc3C)CC2)cc1	inactive
O=C1CCCc2cc(S(=O)(=O)NCC3CCC(C(=O)Nc4ccc(Cl)cc4)CC3)ccc2N1 (centres undefined)	inactive
Cc1ccc(C(=O)Nc2ccc(S(=O)(=O)N(Cc3ccccc3)c3ccccc3)cc2)cc1	inactive
CCOC(=O)c1cc2c(=O)n3ccccc3nc2n(CC2CCCO2)c1=NC(=O)c1cc(C)cc(C)c1 (centres undefined)	inactive
COc1ccc(N2CCN(C(CNC(=O)c3ccc(C)cc3)c3ccc4c(c3)OCO4)CC2)cc1 (centres undefined)	inactive
COc1cc(Nc2ncc3c(n2)CCN(Cc2cc(F)cc(F)c2)C3)cc(OC)c1	inactive
CCOC(=O)c1ccc(N2C(=O)c3[nH]nc(-c4ccccc4)c3C2c2cccs2)cc1 (centres undefined)	inactive
COc1ccc(-c2cc(C(=O)N3CCN(c4ccccc4OC)CC3)c3cc(C(C)C)ccc3n2)cc1	inactive
Cc1ccc(Cl)cc1N1CCN(C(=O)Cn2cnc3nc4c(cc3c2=O)CCCC4)CC1	inactive
Cn1c(CN2CCCCC2)nc2cc(NC(=O)c3ccc(Cl)cc3)ccc21	inactive
COc1ccccc1N1CCN(C(=O)C2CCCN(S(=O)(=O)c3ccc4c(c3)oc(=O)n4C)C2)CC1 (centres undefined)	inactive
Cc1cccc(NC(=O)Cc2ccc(-n3c(C)nc4cccnc43)cc2)c1C	inactive
CN(C)c1ccc(C(=O)NCCCCCCC(=O)NO)cc1	30.1 µM (active)
COc1cccc(N2CCN(C(=O)c3cccc(-n4c(C)nc5cccnc54)c3)CC2)c1	inactive
COc1cccc(-c2nc(CS(=O)CC(=O)N3CCN(c4cccc(C(F)(F)F)c4)CC3)c(C)o2)c1 (centres undefined)	inactive
CN(C)CCNC(=O)C1CCN(Cc2cc3ccccc3n2Cc2ccccc2)CC1	inactive
CCN(C(=O)CSc1nc(-c2ccccc2)no1)c1cccc(C)c1	inactive

SMILES	Potency
Cc1ccccc1Cc1c(C)nc2c(-c3ccccc3)c(C)[nH]n2c1=O	inactive
O=C(NCC1CCN(Cc2ccccc2F)CC1)Nc1ccc(F)c(Cl)c1	inactive
CC(C)c1ccc(Nc2c(-c3ccccn3)nc3ccccn23)cc1	inactive
COc1ccc(C2=CC(c3ccccc3Cl)n3nc(-c4ccc(Cl)cc4)nc3N2)cc1 (centres undefined)	inactive
O=C(Nc1cccc(Cl)c1)c1c(NC(=O)C(F)(F)F)sc2c1CCCC2	inactive
CCOC(=O)c1cccc(NC(=O)CCn2c(-c3ccc(F)cc3)cc(C(=O)OCC)c2C)c1	inactive
COc1ccc(-n2c(/C=C/c3cccc4ccccc34)nc3ccccc3c2=O)cc1Cl	inactive
CCS(=O)(=O)NCCc1sc2nc(-c3ccc(OC)cc3)nn2c1C	inactive
O=S(=O)(NCC(c1ccco1)N1CCN(c2ccc(F)cc2)CC1)c1cc(F)ccc1F (centres undefined)	inactive
CCOC(=O)C1CCCN(C(=O)Cn2c(=O)cc(C)c3c(C)nn(C)c32)C1 (centres undefined)	inactive
CCOc1ccccc1CNC(=O)c1cc2c(=O)n(Cc3ccccc3)ccc2nc1C	inactive
Cc1ccccc1OCc1ccc(-c2nc(C#N)c(NCc3cccnc3)o2)o1	inactive
Cc1ccc(CNC(=O)c2c(Nc3ccccc3C)sc(C(=O)c3ccc(F)cc3)c2N)cc1	inactive
CCS(=O)(=O)N1CC(CC#N)(n2cc(-c3ncnc4[nH]ccc34)cn2)C1	30.1 µM (active)
Cc1cccc(NC(c2cccc(Cl)c2)c2ccc3cccnc3c2O)n1 (centres undefined)	inactive
COc1ccccc1NC(=O)CSc1oc(-c2ccccc2)nc1S(=O)(=O)c1ccccc1	inactive
CCOC(=O)C1CCCN(S(=O)(=O)c2ccc3c(c2)CCCN3C(C)=O)C1 (centres undefined)	inactive
COc1ccc(NS(=O)(=O)c2ccc3c(c2)CCCN3C(=O)C2CCC2)cc1OC	inactive
COc1cc(CN(C(=O)c2ccc(OC(C)C)cc2)c2ccccn2)cc(OC)c1OC	inactive
